Assay outcomes as filed in PubChem BioAssay.
LASV entry inh – qHTS for Inhibitors of binding or entry into cells for Lassa Virus. Lassa virus pseudotype entry inhibition, cell reporter. Potency, µM (series often up to 37.9 µM), inactives show at the top dose activity change, negative = inhibition, hits mostly inhibitors. hit rate 1.2% among 300,000. AID 540256, 2011; calls by dose curve; tested in HEK293 cells; note: nearly all actives have a fitted effect of over 50% in size
Marburg entry inh – qHTS for inhibitors of binding or entry into cells for Marburg Virus; AID 540276, 2011; hit rate 1.8% among 300,000; Marburg virus pseudotyped entry inhibition, cell reporter; Potency, µM (top dose mostly 37.8 µM), inactives show top-dose activity change, negative = inhibition, most hits filed as inhibitors; calls by dose curve; tested in HEK293 cells
HCV inh – qHTS Assay for Inhibitors of Hepatitis C Virus (HCV) | Huh7.5.1 HCVcc-Cre infection, luciferase reporter, 44 h | Potency, µM (top dose mostly 41.8 µM), inactives show top-dose activity change, negative = inhibition, actives largely listed as inhibitors | hit rate 3.4% among 340,000 | AID 651820, 2012
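After 44 h co-culture of compound, cells and HCVcc-Cre (~0.5 moi), substrate is added for 15 min at room temperature and luciferase measured over 15 sec. Cells were seeded at 1,000/well and pre-cultured 4 h.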
FMDV inh – High Throughput Screening for Foot and Mouth Disease Virus Antivirals; FMDV antiviral cell-based qHTS; Potency, µM (titrated, usually from 57.9 µM), inactives show top-dose activity change, negative = inhibition, hits mostly inhibitors; hit rate 1.2% among 410,000; AID 1159524, 2015; calls by dose curve; tested in HEK293T cells; note: read-out not given here; nearly all actives have a fitted effect of over 45% in size
RE007 growth inh – qHTS Assay for Inhibitors of the HIV-1 protein Vpr; hit rate 0.21% among 360,000; S. pombe RE007 Vpr strain, BacTiter-Glo ATP luminescence, 24 h; Potency, µM (titrated, usually from 92.2 µM), without a hit: at the highest dose activity change, negative = less growth, actives largely listed as inhibitors; active = well fitted falling curve with a large enough effect; inconclusive = small, poorly fitted or top-dose-only effect; inactive = no such curve, though single readings can be large or run the other way; note: nearly all actives have a fitted effect of over 50% in size
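Fission yeast strain RE007, carrying one chromosomally integrated HIV-1 vpr copy, was seeded at OD 0.01 in PMG+AL medium with 23 nL pinned compound. After 24 h at 30 °C and 99% humidity, viability was read by BacTiter-Glo luminescence.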
Sm TGR block – qHTS Assay for the Inhibitors of Schistosoma Mansoni Peroxiredoxins. Potency, µM (highest dose often 114 µM), without a hit: at the top dose activity change, negative = inhibition, most hits filed as inhibitors. hit rate 3% among 360,000. Schistosoma mansoni thioredoxin glutathione reductase (TGR), Q962Y6. purified TGR, DTNB reduction, TNB absorbance 405 nm; note: nearly all actives have a fitted effect of over 60% in size
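Kinetic colorimetric format: TGR-catalysed, NADPH-driven DTNB reduction monitored via TNB absorbance. Enzyme dispensed at 20 nM; compound exposure 15 min at room temperature before reaction start.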
An asterisk follows results filed as active; [ ] = remark or other dose. Rows were chosen to be rich in hits. Some 7.2% of all compounds tested hit in one or more screens of this group. Unless noted, calls come from the whole dose curve; as a rule, active = well fitted curve in the direction sought with a large enough effect; inconclusive = small, poorly fitted or top-dose-only effect, or another doubt; inactive = no such curve, though single readings can be large; an effect the other way counts as inactive or inconclusive. % is set by controls: 0 for no effect and ±100 for the full control effect; potency is the fitted concentration of half-maximal effect.

`CC(C)(C)c1ccc(S(=O)(=O)/C=C/C#N)cc1` gave LASV entry inh 3.66µM* and Marburg entry inh 2.51µM*.
`CC(C)c1ccc(NC(=O)C(Cc2ccccc2)n2cccc2)cc1` (centres undefined) gave Marburg entry inh 19.6%[46.1 µM], FMDV inh -18.2% and Sm TGR block 4.3%.
Screening O=S(=O)(c1ccccc1)N1CCN(c2cc(-c3ccccc3)nc3ncnn23)CC1 returned LASV entry inh 14.6µM*, Marburg entry inh inconclusive, HCV inh inconclusive, FMDV inh inconclusive, RE007 growth inh -1.2% and Sm TGR block -3.8%.
CCN(C(=O)c1cnc(N2CCN(c3ncccn3)CC2)c2ccccc12)c1cccc(Cl)c1 was read as LASV entry inh inconclusive, Marburg entry inh inconclusive, HCV inh inconclusive, FMDV inh 20µM*, RE007 growth inh 1.3% and Sm TGR block 19.6%.
Screening COc1ccc(COC(=O)c2ccc(Cl)c(S(=O)(=O)N3CC(C)OC(C)C3)c2)cc1 (centres undefined) returned LASV entry inh inconclusive, Marburg entry inh -17.4%, HCV inh 14.1µM*, FMDV inh inconclusive, RE007 growth inh 6.2% and Sm TGR block 3.4%.
`Cc1nnc(SCC(=O)Nc2cccc(S(=O)(=O)N(C)c3ccccc3)c2)s1` gave LASV entry inh -5.6%, Marburg entry inh -19.5%, HCV inh 7.08µM*, FMDV inh inconclusive, RE007 growth inh -2.4% and Sm TGR block -1.1%.
Cc1ccc(C)c(NC(=O)c2ccc3c(c2)CCCN3S(C)(=O)=O)c1 was read as LASV entry inh 22.5%[46.1 µM], Marburg entry inh inconclusive, FMDV inh 23.5% and Sm TGR block 0.7%.
Screening Cc1ccc(-n2[nH]c(=O)c(-c3ccccn3)c2C)cc1 returned LASV entry inh inconclusive, Marburg entry inh inconclusive, HCV inh 0.2%, FMDV inh 7.08µM*, RE007 growth inh -15.1% and Sm TGR block 0.2%.
`Cc1cccn2c(=O)c3cc(S(=O)(=O)c4ccc(F)cc4)c(=N)n(Cc4ccco4)c3nc12` gave LASV entry inh inconclusive, Marburg entry inh inconclusive, HCV inh 2.82µM*, FMDV inh 5.7%, RE007 growth inh -2.7% and Sm TGR block -4.9%.
`CC1CCN(C(c2ccc(N(C)C)cc2)c2nnnn2Cc2ccccc2)CC1` (centres undefined) gave LASV entry inh 3.1%, Marburg entry inh -3.2%, HCV inh 9.5%, FMDV inh 11.5%, RE007 growth inh 3.3% and Sm TGR block inconclusive.
`O=C(Nc1cccc(S(=O)(=O)N2CCCCC2)c1)c1ccc(S(=O)(=O)C(F)F)cc1` gave LASV entry inh inconclusive, Marburg entry inh 4.47µM*, HCV inh inconclusive, FMDV inh 28.2µM*, RE007 growth inh 3.3% and Sm TGR block 2.4%.
Cc1ccc2occ(CC(=O)N(Cc3ccccc3Cl)C3CCS(=O)(=O)C3)c2c1 (centres undefined) was read as LASV entry inh -24.4%[46.1 µM], Marburg entry inh -3.0%[46.1 µM], FMDV inh -25.2% and Sm TGR block 36.5%.
Screening Cc1c(NC(=O)Nc2cccc(C(F)(F)F)c2)sc2nc3n(c(=O)c12)CCC(C)CC3 (centres undefined) returned Marburg entry inh -1.1%[46.1 µM], FMDV inh inconclusive and Sm TGR block -0.1%.
`CCCn1nnc(NC(=O)/C=C/c2cc(Br)ccc2OC)n1` gave LASV entry inh -16.9%, Marburg entry inh -7.3%, HCV inh inconclusive, FMDV inh -7.7%, RE007 growth inh 13.4% and Sm TGR block 6.9%.
Screening CC(C)c1nc(N2CCN(C(=O)c3ccco3)CC2)c2c3c(sc2n1)CCCC3 returned LASV entry inh inconclusive, Marburg entry inh 18.3µM*, HCV inh 22.4µM*, RE007 growth inh 7.5% and Sm TGR block 28.2µM*.
`CC[C@H]1OC(c2ccccc2)[C@H](C)[C@H]2O[C@@H]2[C@@H]1C(=O)OC` (some centres undefined) gave Marburg entry inh -5.4%[14.2 µM].
`Cc1ccc(S(=O)(=O)Cc2ccc(C(=O)O)o2)cc1` gave LASV entry inh 0.0%, Marburg entry inh inconclusive, HCV inh 2.8%, FMDV inh -5.3%, RE007 growth inh -21.6% and Sm TGR block 22.4µM*.
Cc1ccc(C(=O)NC(=S)Nc2ccc(N3CCN(C(=O)c4ccco4)CC3)cc2)cc1 was read as LASV entry inh -6.4%, Marburg entry inh 8.8%, HCV inh 11.2µM*, FMDV inh inconclusive, RE007 growth inh 10.0% and Sm TGR block -26.9%.
`CN(c1ccccc1)S(=O)(=O)c1cccc(NC(=O)c2nn(C)c(=O)c3ccccc23)c1` gave HCV inh 4.47µM*, FMDV inh inconclusive, RE007 growth inh 14.6% and Sm TGR block 1.0%.
For CCCNC(=O)COC(=O)c1ccccc1C(=O)c1ccc(Cl)c([N+](=O)[O-])c1 the results were LASV entry inh inconclusive, Marburg entry inh 3.16µM*, HCV inh inconclusive, FMDV inh 11.2µM*, RE007 growth inh 11.0% and Sm TGR block inconclusive.
O=C(NCc1ccco1)c1cccc(Nc2nc3ccc(Br)cc3[nH]2)c1 was read as HCV inh -22.3%, FMDV inh -7.5%, RE007 growth inh -3.4% and Sm TGR block 1.2%.
Screening O=C(COC(=O)C1CC(=O)N(Cc2ccco2)C1)Nc1ccccc1[N+](=O)[O-] (centres undefined) returned LASV entry inh -3.3%, Marburg entry inh -20.9%[46.1 µM], HCV inh 4.3%, FMDV inh -8.9%, RE007 growth inh 29.9% and Sm TGR block -1.2%.
Screening Clc1ccc(/C=N/Nc2nnc(Cl)c3ccccc23)cc1 returned LASV entry inh inconclusive, Marburg entry inh -0.1%, HCV inh 7.1%, RE007 growth inh 11.5% and Sm TGR block -0.2%.
Screening C#CCN1CC(COCCCC)Oc2cccc(F)c2S1(=O)=O (centres undefined) returned LASV entry inh -1.4%[46.1 µM].
For Cc1nc2nc(NC(=O)c3cccc(Cl)c3)[nH]n2c(=O)c1Cc1ccccc1 the results were LASV entry inh 0.9%[46.1 µM], Marburg entry inh 19.9%[46.1 µM], FMDV inh -0.7% and Sm TGR block -2.6%.
For Cc1oc(-c2ccccc2Cl)nc1CS(=O)CC(=O)N1CCN(c2cccc(C(F)(F)F)c2)CC1 (centres undefined) the results were LASV entry inh inconclusive, FMDV inh -27.9% and Sm TGR block -25.9%.
For O=C1C=C(Nc2ccccc2)C(=O)c2ccccc21 the results were HCV inh -16.5%, FMDV inh 9.1%, RE007 growth inh inconclusive and Sm TGR block -2.0%.
